Sampled rows, rich in hits. Any-hit rate of the full collection: about 8.7%.
BAZ2B inh: qHTS Assay for Inhibitors of BAZ2B; Bromodomain adjacent to zinc finger domain protein 2B (Homo sapiens), Q9UIF8; AlphaScreen BAZ2B-H3K14Ac peptide displacement; Potency, µM (highest dose often 114 µM), for the others: at the highest dose activity change, negative = inhibition, actives largely listed as inhibitors; 360,000 compounds, 4.4% hits; AID 504333, 2011; further: on the % scale 0 is the no-effect control and ±100 the full control effect; nearly all actives have a fitted effect of over 60% in size
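Compounds, titrated to a top concentration of 110 uM, were incubated 30 min at room temperature with preformed BAZ2B/acetyl-K14 H3 peptide complex (50 nM each). Proximity signal was measured by AlphaScreen after 20 min with beads.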
12-LOX inh: Primary qHTS assay for inhibitors of human arachidonate 12S-lipoxygenase (ALOX12): Round 2. Polyunsaturated fatty acid lipoxygenase ALOX12 (Homo sapiens), P18054. purified 12hLO, xylenol orange hydroperoxide absorbance. Potency, µM (doses to about 108 µM), for the others: top-dose activity change, negative = inhibition, most hits filed as inhibitors. 580,000 compounds, 1.1% hits. AID 1671190, 2021; further: on the % scale 0 is the no-effect control and ±100 the full control effect
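Purified human 12hLO (150 nM final) in 25 mM Hepes, 0.01% Triton X-100, pH 7.0 was preincubated 15 min at room temperature with compound. Then 40 uM arachidonic acid was added, 30 min. Hydroperoxide was read by Fe-XO absorbance ratio 573/405 nm.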
HP1b binding inh: HTS for Inhibitors of HP1-beta Chromodomain Interactions with Methylated Histone Tails. 390,000 compounds, 0.56% hits. AlphaScreen HP1-beta / biotin-H3K9me3 peptide binding. Potency, µM (titrated, usually from 114 µM), inactives show top-dose activity change, negative = inhibition, hits mostly inhibitors. Chromobox protein homolog 1 (Homo sapiens), P83916; further: nearly all actives have a fitted effect of over 70% in size
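Compound inhibition of the preformed complex between 50 nM HP1-beta and 50 nM biotinylated H3K9me3 peptide was read by AlphaScreen. Buffer was PBS pH 7.4 with 0.01% Tween-20. Incubations ran 30 min at room temperature, with 10 ug/mL donor/acceptor beads.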
JMJD2A Tudor: qHTS Assay for Inhibitors of JMJD2A-Tudor Domain. 390,000 compounds, 4.4% hits. AlphaScreen JMJD2A-Tudor / H3K4me3 peptide binding. AID 504339, 2011. Lysine-specific demethylase 4A (Homo sapiens), O75164. Potency, µM (doses to about 114 µM), without a hit: at the top dose activity change, negative = inhibition, most hits filed as inhibitors; further: on the % scale 0 is the no-effect control and ±100 the full control effect; nearly all actives have a fitted effect of over 50% in size
Sfp inh: qHTS Assay for Inhibitors of Bacillus subtilis Sfp phosphopantetheinyl transferase (PPTase); 4'-phosphopantetheinyl transferase ffp (Bacillus subtilis), Q9F4F7; 310,000 compounds, 3.5% hits; Potency, µM, for inactives: largest response in the series, negative = inhibition, hits mostly inhibitors; Biochemical Sfp PPTase activity, qHTS;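 further: the enzyme is Sfp with the accession as filed and its product quenches rhodamine fluorescence; 0% = enzyme reaction without inhibitor and -100% = no enzyme wells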
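Fluorescence-quenching assay with 15 nM Sfp, 5 uM rhodamine-CoA and 12.5 uM BHQ-2-labelled ybbR peptide in pH 7.6 Hepes/MgCl2 buffer. Enzyme was pre-incubated with compound for 15 min at room temperature. Rate was taken from the 30-min fluorescence change (525/598 nm).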
G9a inh: qHTS Assay for Inhibitors of Histone Lysine Methyltransferase G9a | Histone-lysine N-methyltransferase EHMT2 (Homo sapiens), Q96KQ7 | G9a H3K9 monomethylation, AlphaScreen, 2 h | Potency, µM (highest dose often 102 µM), for inactives: at the top dose activity, negative = inhibition, hits mostly inhibitors | 350,000 compounds, 8.8% hits; further: on the % scale 0 is the no-effect control and ±100 the full control effect; nearly all actives have a fitted effect of over 75% in size
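G9a (20 nM) was preincubated 15 min with compound, then reacted 2 h at room temperature with 500 nM biotin-H3K9 peptide and 20 µM SAM. Monomethyl-H3K9 detected by AlphaScreen using anti-H3K9me1 antibody.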
* = called active by the depositor; ! = a repeat was not active; [ ] = dose if it differs, or a comment. The call rests on the fitted dose curve; in most records, active means well fitted curve in the direction sought with a large enough effect; inconclusive means small, poorly fitted or top-dose-only effect, or another doubt; inactive means no such curve, though single readings can be large; an effect the other way counts as inactive or inconclusive. Potency means the concentration at half of the fitted maximal effect.

Nn1cc(-c2ccccc2)nc1SCC(=O)Nc1ccc2c(c1)OCO2 was read as BAZ2B inh 4%, 12-LOX inh -16%, HP1b binding inh -25%, JMJD2A Tudor inconclusive, Sfp inh -11% and G9a inh 71µM*.
Screening c1cncc(-c2noc(-c3ccco3)n2)c1 returned BAZ2B inh 39%, 12-LOX inh 7%, HP1b binding inh 24%, JMJD2A Tudor 4%, Sfp inh -5% and G9a inh 27%[59 µM].
For Nc1c(-c2ccc3c(c2)OCCO3)oc2ccccc2c1=O the results were BAZ2B inh 34%, 12-LOX inh -12%, HP1b binding inh 45%, JMJD2A Tudor 30%[57.1 µM], Sfp inh -6% and G9a inh 50µM*.
COc1ccc(-c2noc(-c3cc4ccc(OC(C)=O)cc4oc3=O)n2)cc1 was read as 12-LOX inh -3%.
`O=C(Nc1nnc(SCCC2OCCO2)s1)C1CC(=O)N(c2ccc(F)cc2)C1` (stereo unspecified) gave BAZ2B inh inconclusive, 12-LOX inh inconclusive, HP1b binding inh 27%, JMJD2A Tudor -21%, Sfp inh -30% and G9a inh 40µM*.
`O=C(COC(=O)c1ccccc1Oc1ccccc1)NCc1ccco1` gave BAZ2B inh 28µM*, 12-LOX inh inconclusive, HP1b binding inh inconclusive, JMJD2A Tudor 56µM*, Sfp inh inconclusive and G9a inh 45µM*.
For CCCSc1nc2c(c(=O)[nH]c(=O)n2C)n1CCOCC the results were 12-LOX inh -6%.
O=C(NC1(c2ccccc2)CCC1)c1cc2ccccc2oc1=O was read as 12-LOX inh 23%.
For COc1ccc(C(=S)N2CCOCC2)cc1OC(=O)c1ccccc1 the results were BAZ2B inh -38%, 12-LOX inh inconclusive, HP1b binding inh inconclusive, JMJD2A Tudor -35%, Sfp inh 56µM* and G9a inh 10µM*.
Screening CC(C)(C)C(=O)Nc1cccc(NC(=O)c2cc(F)c(Cl)cc2Cl)c1 returned 12-LOX inh 5%.
COc1ccc(C(=O)NC(=S)Nc2ccc(Cl)c(C(=O)O)c2)cc1 was read as BAZ2B inh -1%, 12-LOX inh 7.1µM*, HP1b binding inh inconclusive, JMJD2A Tudor -6%, Sfp inh -15% and G9a inh 50µM*.
For O=C1c2ccccc2C(=O)N1CCSc1n[nH]c(=S)s1 the results were BAZ2B inh inconclusive, 12-LOX inh inconclusive, HP1b binding inh inconclusive, JMJD2A Tudor 18µM*, Sfp inh 50µM* and G9a inh 1.3µM*.
`Cn1nccc1CN1CCn2c(nn(-c3ccc(C(F)(F)F)cc3)c2=O)C1` gave 12-LOX inh 9%[6.33 µM].
Screening CCNc1ccc(Br)cc(C(=O)/C=C/c2ccc(Cl)cc2)c1=O returned BAZ2B inh 10µM*, HP1b binding inh -35%, JMJD2A Tudor 45µM*, Sfp inh 40µM* and G9a inh 10µM*.
O=C(O)c1ncn(Cc2ccc(Br)cc2)c1C(=O)O was read as BAZ2B inh 32µM*, 12-LOX inh -9%, HP1b binding inh 47%, JMJD2A Tudor -99%, Sfp inh 50µM* and G9a inh 4µM*.
CN(C)c1nc2c(c(=O)[nH]1)CCN(Cc1cccc(Cl)c1)CC2 was read as 12-LOX inh 52%.
O=C1[C@H]2CCC=C[C@H]2[C@H](c2cccc(Br)c2)N1Cc1ccccc1 was read as HP1b binding inh 35%, JMJD2A Tudor inconclusive, Sfp inh 112µM* and G9a inh 15%.
O=C(NC(=S)Nc1ccc([N+](=O)[O-])cc1)c1ccco1 was read as 12-LOX inh -7%.
Screening Cc1cnc(C(=O)N2CCC3(CC2)CC(CO)N(C(=O)c2ccccc2)C3)cn1 (stereo unspecified) returned 12-LOX inh 7%.
`Cc1ccccc1C1=NN(C(=O)CCC(=O)O)C(c2ccc3nccnc3c2)C1` (stereo unspecified) gave 12-LOX inh -43%.
`CCCC(=O)Nc1ccc2c(c1)nc1n2CCN(CCOC)C1` gave BAZ2B inh 0%, 12-LOX inh inconclusive, HP1b binding inh 45%, JMJD2A Tudor -10%, Sfp inh -13% and G9a inh 25µM*.
For Cc1ccc(-n2[nH]c(C)c(/C=N/c3cccc(C)n3)c2=O)cc1 the results were BAZ2B inh -24%, 12-LOX inh -13%, HP1b binding inh 30%, JMJD2A Tudor -19%[11.4 µM], Sfp inh 10% and G9a inh 50µM*.
`COCC(=O)N1CCn2c(nnc2-c2ccccc2)C1` gave 12-LOX inh 19%[176 µM].
Screening CCCc1cc(=O)[nH]c(=S)[nH]1 returned BAZ2B inh -1%, 12-LOX inh inconclusive, HP1b binding inh 41%, JMJD2A Tudor -12%, Sfp inh 50µM*! and G9a inh -48%[12.7 µM].
Oc1ccc(/C=N/N2CCCCC2)c(O)c1 was read as BAZ2B inh inconclusive, 12-LOX inh -8%, HP1b binding inh -11%, JMJD2A Tudor -30%, Sfp inh -3% and G9a inh 7%[2.33 µM].
Screening COc1cccc(-c2cc(C(=O)O)cc(S(=O)(=O)NC(C)C)c2)c1 returned 12-LOX inh 36%.
